Experimental data published in PubChem BioAssay AID1619 (SRMLSC, 2009).
The campaign covered roughly 220,000 compounds. About 830 (0.38%) were called active.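 The calls were made as follows: active = compound inhibiting the enzyme by more than half at any dose during confirmatory dose-response retesting; inconclusive = strong single-dose inhibitors picked by rank but not retested; inactive = the rest.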 These entries were drawn from the full list. Results with a measured potency or affinity are listed apart.

target: Leucine aminopeptidase (Plasmodium falciparum (isolate 3D7)) (UniProt Q8IL11); experiment: P. falciparum M17LAP inhibitors, primary screen, biochemical, fluorogenic H-Leu-NHMec substrate, 1536-well (AID 1619); settings: recombinant M17LAP, H-Leu-NHMec fluorogenic kinetic assay; at 30 µM; stronger effect = higher value;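 also: plate controls were full reaction with DMSO carrier for no effect and no enzyme background for full effect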
Sequence (Q8IL11 whole entry, looked up): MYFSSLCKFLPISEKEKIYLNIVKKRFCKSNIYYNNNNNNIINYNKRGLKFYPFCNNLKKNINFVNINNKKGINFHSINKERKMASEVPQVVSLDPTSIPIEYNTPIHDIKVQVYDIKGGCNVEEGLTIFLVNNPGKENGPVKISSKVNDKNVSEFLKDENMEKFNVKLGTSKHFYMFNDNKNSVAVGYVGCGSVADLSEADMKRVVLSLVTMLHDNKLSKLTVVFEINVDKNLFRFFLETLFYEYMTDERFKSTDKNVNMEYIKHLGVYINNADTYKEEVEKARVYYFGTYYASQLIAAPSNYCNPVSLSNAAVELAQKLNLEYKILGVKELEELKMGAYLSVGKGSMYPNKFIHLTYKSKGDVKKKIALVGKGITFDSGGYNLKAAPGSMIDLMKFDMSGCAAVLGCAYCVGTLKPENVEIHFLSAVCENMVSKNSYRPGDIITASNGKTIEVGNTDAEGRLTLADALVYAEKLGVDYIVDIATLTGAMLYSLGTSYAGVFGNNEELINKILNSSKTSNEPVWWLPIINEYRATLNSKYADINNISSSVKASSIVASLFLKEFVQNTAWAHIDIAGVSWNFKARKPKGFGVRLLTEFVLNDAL

inhibition, inactive:
O=C(c1ccc(CN2CCOCC2)cc1)N1CCN(c2ccccc2)CC1 3.18%
Cc1ccc(C)c(NC(=O)c2ccc(S(=O)(=O)C(F)F)cc2)c1 -0.05%
COc1ccccc1N1CCN(C(=O)c2cc(C(C)(C)C)oc2C)CC1 13.9%
O=C1OCCC1Sc1nc2ccccc2c(=O)n1-c1ccc(F)cc1 (configuration not stated) -2.24%
CCC1=Nc2cc(C(=O)O)ccc2Sc2ccc(Cl)cc21 7.99%
CCOc1ccccc1Nc1nnc(SCC(=O)Nc2cc(C)on2)s1 -0.81%
Cc1ccc(C)c(OCC(=O)NC(Cc2c[nH]c3ccccc23)C(=O)O)c1 (configuration not stated) -8.94%
Cc1ccc(C(=O)NC(Cc2c[nH]c3ccccc23)C(=O)O)cc1 (configuration not stated) 17.6%
CCOc1ccccc1Nc1nnc(SCC(=O)Nc2ccc3[nH]c(=O)[nH]c3c2)s1 -4.13%
CC(C)C(=O)Nc1nc2c(c(=O)[nH]1)CCCC2 3.8%
CCc1n[n+](CC(=O)c2ccccc2)c(N)s1 -0.05%
COc1ccc(-c2[nH]ncc2/C=C(/C#N)C(=O)NC2CCCCCC2)cc1 -2.26%
COc1ccc(-c2[nH]ncc2/C=C(/C#N)C(=O)NC2CCCCC2)cc1 0.03%
O=C(c1cc(-c2ccccc2)on1)N1CCN(Cc2ccc3c(c2)OCO3)CC1 -6.81%
CCc1ccccc1NC(=O)CSc1ccsc1[N+](=O)[O-] 6.13%
Cc1ccccc1NC(=O)CSc1ccsc1[N+](=O)[O-] 8.37%
Cc1cccc(C(=O)N2CCCCCC2)c1[N+](=O)[O-] -0.16%
CCN1CCN(CC(O)COCc2ccccc2)CC1 (configuration not stated) 8.64%
CCCN(C(=O)/C=C/c1ccco1)c1c(N)n(Cc2ccccc2)c(=O)[nH]c1=O 12.1%
Cc1nn(C(C)C(=O)NC2C(=O)N3C(C(=O)O)=C(CSc4nnnn4C)CSC23)cc1Cl (configuration not stated) 48.7%
Cn1nnnc1SCC1=C(C(=O)O)N2C(=O)C(NC(=O)C3CC3c3ccccc3)C2SC1 (configuration not stated) 20.4%
COc1ccc(Cn2cnc3c([N+](=O)[O-])c(C)c(C)cc32)cc1 16.7%
O=C(Cc1csc(N2CCOCC2)n1)N/N=C/c1ccc(F)cc1 45.5%
COc1ccccc1NC(=O)Nc1cc(C(C)C)ccc1C 3.16%
COc1cc(/C=C2/NC(=O)N(Cc3ccccc3F)C2=O)ccc1O -1.31%
CCOc1cc(/C=C2\C(=O)N(CCc3ccc(OC)c(OC)c3)C(C)=C2C(=O)OC)ccc1O 7.43%
COc1ccc(C(=O)Nc2ccc(Cl)cc2C(=O)NCCN2CCOCC2)cc1 5.43%
Cc1ccc(S(=O)(=O)NNC(=O)CC#N)cc1 5.13%
COc1cc(/C=C2\SC(=N)N(c3ccc4c(c3)OCO4)C2=O)cc(OC)c1O 1.69%
N=C1S/C(=C\c2ccco2)C(=O)N1c1ccc2c(c1)OCO2 6.49%
COc1ccccc1N1C(=N)S/C(=C\c2ccc(-c3ccccc3C(=O)O)o2)C1=O 61.1%
Cc1cccc(NC(=O)CN2C(=O)S/C(=C\c3ccc(-c4cccc(C(=O)O)c4C)o3)C2=O)c1 4.08%
O=C(COC(=O)Cc1ccc(Br)cc1)NCC1CCCCC1 1.79%
CCOC(=O)N1CCN(C(=O)CSc2ccc(-c3cccnc3)nn2)CC1 -5.54%
Cc1c(O)ccc(-c2n[nH]c(C(=O)O)c2-c2nc3ccccc3s2)c1O -2.67%
Oc1ccc(-c2nc3ccccc3s2)c(O)c1 -4.82%
Cc1nc2ccccn2c1C(=O)CSc1ccccc1 24.3%
CCOC(=O)Cc1n[nH]c(=O)c2ccccc12 1.58%
O=C(NCc1ccccn1)c1cc(-c2ccccc2)on1 8.29%
CCOC(=O)CSc1nnc(-c2ccoc2C)n1-c1ccc(C)cc1 14.1%
CC(C)OC(=O)CSc1nnc(-c2ccco2)n1N 6.79%
COC(=O)CSc1nnc(-c2ccco2)n1-c1ccc(C)cc1 13.9%
CCOC(=O)CSc1nnc(-c2ccco2)n1-c1ccccc1 11.8%
Cc1ccc(OCCn2c(=O)oc3ccc(C)cc32)cc1 13.7%
Cn1c(SCC(N)=O)nnc1C1CCN(C(=O)NC2CCCCC2)CC1 -3.93%
COc1ccc(C(C)(C)C)cc1NC(=O)C1C2C=CC(C2)C1C(=O)O (configuration not stated) 7.82%
COc1ccc(C)cc1NC(=O)C1CCCCC1C(=O)O (configuration not stated) 52.8%
COc1ccc(OC)c(NC(=O)C2CCCCC2C(=O)O)c1 (configuration not stated) 40.9%
COc1ccc(OC)c(NC(=O)C2CC(C)=C(C)CC2C(=O)O)c1 (configuration not stated) 34.4%
COc1ccc2cc(C(c3nnnn3CCc3ccccc3)N3CCCC(C)C3)c(=O)[nH]c2c1 (configuration not stated) 10.6%
CCCCNS(=O)(=O)c1ccc(S(=O)(=O)N2CCC3(CC2)OCCO3)cc1 -5.01%
COC(=O)C1=C(NC(=O)COc2ccc(Cl)cc2Cl)CCS1 49.6%
CC(C)(C)S(=O)(=O)/C(C#N)=N/Nc1ccc(Cl)cc1 12.6%
CC(C)(C)S(=O)(=O)/C(C#N)=N/Nc1ccc(C#N)cc1 19.9%
CC(C)(C)c1ccc(N/N=C(\C#N)S(=O)(=O)C(C)(C)C)cc1 23.4%
COc1ccc(N/N=C(/C#N)S(=O)(=O)C(C)(C)C)cc1 5.23%
CC(C)(C)S(=O)(=O)/C(C#N)=N/Nc1ccc(S(N)(=O)=O)cc1 16.4%
CC(C)(C)S(=O)(=O)/C(C#N)=N/Nc1ccc(S(C)(=O)=O)cc1 43.2%
Cn1c(SCc2ccc(Cl)cc2)nc(C(F)(F)F)cc1=O -4.09%
CCN(CC)C(=O)C(=O)c1cn(CC(=O)NCC2CCCO2)c2ccccc12 (configuration not stated) -6.14%
Cc1cccc(NC(=O)c2nc[nH]c2C(=O)NCC(=O)OC(C)(C)C)c1 -3.35%
O=C(NCC1CCCO1)c1csc(Nc2cccc3ccccc23)n1 (configuration not stated) 4.77%
O=C(COc1cccc(NC(=O)c2ccco2)c1)c1ccccc1 -14.2%
O=C(NCCN1CCOCC1)c1ccc(NC(=O)C2COc3ccccc3O2)cc1 (configuration not stated) 3.85%
CCOc1ccc(-n2c(COc3ccccc3)nnc2SCC(N)=O)cc1 -3.38%
Cc1nn(CC(=O)Nc2ccccc2)c(=O)c2ccccc12 20%
Cc1ccc(NC(=O)Cn2nc(C)c3ccccc3c2=O)cc1 23.3%
CC1=C(C)CC(C(=O)NNC(=O)c2csc(C)c2C)C(C(=O)O)C1 (configuration not stated) 44.2%
CC1=C(C)CC(C(=O)NNC(=O)c2ccccc2)C(C(=O)O)C1 (configuration not stated) 32.1%
CC(C)(C)C1CCc2c(C(=O)N/N=C/c3cccs3)csc2C1 (configuration not stated) 1.12%
Cc1scc(C(=O)NNC(=O)CCC(=O)O)c1C 1.05%
CCNC(=S)NNC(=O)c1csc2c1CCC(C)C2 (configuration not stated) -1.92%
CC(C)(C)C1CCc2c(C(=O)NNC(=O)/C=C/C(=O)O)csc2C1 (configuration not stated) 43.8%
COCc1cc(C)nc(SCc2nc3ccccc3c(=O)[nH]2)c1C#N -5.07%
CCOC(=O)c1cc(-c2ccccc2)sc1NC(=O)C(C)N1C(=O)c2ccccc2C1=O (configuration not stated) -1.18%
Nc1cc(-c2ccco2)no1 -0.59%
O=C1c2[nH]nc(-c3ccccc3O)c2C(c2ccccc2F)N1Cc1ccco1 (configuration not stated) 16%
O=C(C(c1ccccc1)c1ccccc1)N1CCN(c2ccccn2)CC1 4.89%
COc1ccc2sc(N3C(=O)CC(Cc4cccc(C)c4)C3=O)nc2c1 (configuration not stated) 29.4%
CC(=O)c1nc(N2C(=O)C3CC=C(C)CC3C2=O)sc1C (configuration not stated) 7.37%
CCOC(=O)/C(=C\c1ccc([N+](=O)[O-])o1)NC(=O)c1ccccc1 -88.3%
O=C(Cc1cn(Cc2cccc(Cl)c2)c2ccccc12)N1CCCCCC1 -20.4%
O=c1c2c3c(sc2nc2sc(CN4CCCCC4)cn12)CCCC3 -6.38%
CC1CCc2c(sc(NC(=O)c3ccccc3C(=O)O)c2C#N)C1 (configuration not stated) 1.93%
CC1CCc2sc(NC(=S)NC(=O)c3ccccc3)c(C#N)c2C1 (configuration not stated) -12%
N#Cc1c(NC(=O)CCC(=O)O)sc2c1CCCCC2 34.4%
N#Cc1c(NC(=O)C2CCCO2)sc2c1CCCCCC2 (configuration not stated) 13.1%
N#Cc1c(NC(=O)c2ccccc2)sc2c1CCCCC2 21.1%
N#Cc1c(NC(=O)C2CC2)sc2c1CCCCC2 28.1%
CC(=O)Nc1sc2c(c1C#N)CCCCC2 -1.44%
N#Cc1c(NC(=O)C2CCCO2)sc2c1CCCCC2 (configuration not stated) -2.74%
O=C(Nc1ccccc1NS(=O)(=O)c1ccc(F)cc1)C1CCC1 6.59%
COc1ccc(-c2cn(-c3ccc(SC(F)F)cc3)c3[n+]2CCC3)cc1OC -11.9%
O=C(CCN1C(=O)c2ccccc2C1=O)Nc1cccnc1 11.6%
N#Cc1c(-c2ccccc2)ccnc1N1CCOCC1 0.41%
CCCCC(=O)NC(c1ccc(OC)c(OC)c1)c1c(O)ccc2ccccc12 (configuration not stated) 5.73%
C=CCNC(=S)Nc1cccc(N)c1 2.22%
